IL1B secr inh: qHTS for Inhibitors of Inflammasome Signaling: IL-1-beta AlphaLISA Primary Screen. THP-1 LPS/ATP IL-1B secretion, AlphaLISA, 16 h; stronger effect = lower value. activity change, % at 57.5 µM. hit rate 4.7% among 360,000; in the data active = activity change below about -50%; inconclusive = mostly about -30% to -49%
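Secreted IL-1B measured by AlphaLISA bead assay after 16 h compound exposure of THP-1 cells; compounds (final up to 57.5 uM) added 1 h before LPS (250 ng/mL) and ATP (1.25 mM) stimulation; lower signal means less secretion.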
HT1080 IDH1KD tx: qHTS for induction of synthetic lethality in tumor cells producing 2HG: qHTS for the HT-1080-IDH1KD cell line; hit rate 2% among 360,000; HT-1080 IDH1 knockdown viability, ATP luminescence, 48 h; Potency, µM (titrated, usually from 46.1 µM), inactives show top-dose activity, negative = toxicity, actives largely listed as cytotoxic;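 note: potency is the fitted concentration of half-maximal effect; 0% = DMSO wells and -100% = cell-free medium wells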
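HT-1080-IDH1KD cells (IDH1 knocked down), 750/well in RPMI with 5% FBS, treated with compound 48 h at 37 degrees C. Viability by CellTiter-Glo luminescence, normalised to DMSO and no-cell wells; concentration-response curves classed.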
TDP1 cell CPT: qHTS for Inhibitors of human tyrosyl-DNA phosphodiesterase 1 (TDP1): qHTS in cells in presence of CPT; chicken DT40 Tdp1-/-;hTDP1 cells + 20 nM CPT, ATP luminescence, 48 h; Potency, µM (series often up to 46.2 µM), without a hit: at the top dose activity change, negative = growth inhibition, usual class: inhibitors; hit rate 12% among 420,000; AID 686979, 2013; note: potency is the fitted concentration of half-maximal effect; nearly all actives have a fitted effect of over 55% in size
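Chicken DT40 Tdp1-/- cells complemented with human TDP1, 400 cells/well, exposed to compounds plus 20 nM camptothecin for at least 48 h at 37 C; viability read as ATP content by CellTiter-Glo luminescence.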
TDP1 cell noCPT: qHTS for Inhibitors of human tyrosyl-DNA phosphodiesterase 1 (TDP1): qHTS in cells in absence of CPT. Potency, µM (titrated, usually from 46.2 µM), without a hit: top-dose activity change, negative = growth inhibition, hits mostly inhibitors. hit rate 15% among 420,000. DT40 Tdp1-/- hTDP1 cells, no CPT, ATP luminescence, 48 h; note: potency is the fitted concentration of half-maximal effect; nearly all actives have a fitted effect of over 55% in size
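Seeded 400 DT40-hTDP1 cells/well (vehicle DMSO, no 20 nM CPT); pinned compounds; ≥48 hr at 37 °C; CellTiter-Glo luminescence as viability measure.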
HT1080NT lethal: qHTS for induction of synthetic lethality in tumor cells producing 2HG: qHTS for the HT-1080-NT fibrosarcoma cell line; HT-1080-NT fibrosarcoma viability, CellTiter-Glo ATP luminescence, 48 h; hit rate 1.6% among 360,000; Potency, µM (series often up to 46.1 µM), for inactives: top-dose activity, negative = less viability, hits mostly cytotoxic;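 note: NT is the 2HG producing partner of a matched IDH1 knockdown line; potency is the fitted concentration of half-maximal effect; 0% = DMSO-treated cells and -100% = media-only wells without cells; nearly all actives have a fitted effect of over 55% in size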
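HT-1080-NT fibrosarcoma cells (2HG-overproducing), 750 cells/well in RPMI with 5% FBS, dosed after 2 h and incubated 48 h at 37C. CellTiter-Glo luminescence normalized to DMSO and no-cell wells; concentration-response curves fitted and classed.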
* = called active by the depositor; [ ] = another dose, or the depositor's remark. Only some compounds are listed: those with a hit (about 19% of all), similar ones and a draw of the others. Unless noted, calls come from the whole dose curve; as a rule, active = well fitted curve in the direction sought with a large enough effect; inconclusive = small, poorly fitted or top-dose-only effect, or another doubt; inactive = no such curve, though single readings can be large; an effect the other way counts as inactive or inconclusive. Unless noted, % is set by controls: 0 for no effect and ±100 for the full control effect.

For c1ccc(CNc2nc(-c3cccs3)nc3ccccc23)cc1 the results were HT1080 IDH1KD tx 18µM*, TDP1 cell CPT inconclusive, TDP1 cell noCPT inconclusive and HT1080NT lethal inconclusive.
CCN1C(=O)C(CC(=O)Nc2ccc(OC)cc2)N(Cc2ccc(OC)c(OC)c2)C1=S (centres undefined) was read as IL1B secr inh -12, HT1080 IDH1KD tx -6%, TDP1 cell CPT -13%, TDP1 cell noCPT inconclusive and HT1080NT lethal -5%.
Screening CC1CC(C)CN(C(=O)C2CCCN(c3ncnc4c3nc3n4CCCCC3)C2)C1 (centres undefined) returned IL1B secr inh -8, HT1080 IDH1KD tx -6%, TDP1 cell CPT 23µM*, TDP1 cell noCPT 15µM* and HT1080NT lethal -13%.
Screening CC(CN1CCN(CCOCCO)CC1)CN1c2ccccc2Sc2ccc(Cl)cc21 (centres undefined) returned IL1B secr inh -26, HT1080 IDH1KD tx inconclusive, TDP1 cell CPT inconclusive, TDP1 cell noCPT inconclusive and HT1080NT lethal 23µM*.
`N#CC1=C(N)N(c2ccccc2)C(c2ccco2)C1(C#N)C#N` (centres undefined) gave IL1B secr inh -29, HT1080 IDH1KD tx inconclusive, TDP1 cell CPT inconclusive, TDP1 cell noCPT inconclusive and HT1080NT lethal -12%.
`COc1ccc(-c2ccc(SC)nn2)cc1` gave IL1B secr inh -14, HT1080 IDH1KD tx 23µM*, TDP1 cell CPT -29%, TDP1 cell noCPT inconclusive and HT1080NT lethal 21µM*.
For CC[n+]1c(/C=C/c2ccc(N(C)C)cc2)ccc2ccccc21 the results were IL1B secr inh -99*, HT1080 IDH1KD tx 10µM*, TDP1 cell CPT 0.16µM*, TDP1 cell noCPT 0.15µM* and HT1080NT lethal 10µM*.
Cc1cccc(N2CCN(C(=O)Cn3ncc4c([nH]c5ccccc54)c3=O)CC2C)c1 (centres undefined) was read as TDP1 cell CPT inconclusive and TDP1 cell noCPT 15µM*.
For Cc1nc(NC(=O)c2ccccc2)sc1-c1csc(NCCc2ccccc2)n1 the results were IL1B secr inh 2, HT1080 IDH1KD tx -23%, TDP1 cell CPT 23µM*, TDP1 cell noCPT 16µM* and HT1080NT lethal -19%.
Cc1cc2c(cc1C)CSC(c1ccccc1O)SC2 was read as IL1B secr inh -15, HT1080 IDH1KD tx inconclusive, TDP1 cell CPT inconclusive, TDP1 cell noCPT inconclusive and HT1080NT lethal inconclusive.
For Cc1ccc(-n2c(C)cc(/C=c3/sc4nc5ccccc5n4c3=O)c2C)cc1 the results were IL1B secr inh -9, HT1080 IDH1KD tx -6%, TDP1 cell CPT 16µM*, TDP1 cell noCPT 9.2µM* and HT1080NT lethal -6%.
O=C(COC(=O)c1ccccc1Cl)NCc1ccco1 was read as IL1B secr inh 23, HT1080 IDH1KD tx -3%, TDP1 cell CPT 0%, TDP1 cell noCPT 2% and HT1080NT lethal -6%.
COc1ccc(S(=O)(=O)N(Cc2ccccc2)c2ccccc2C(=O)O)cc1 was read as IL1B secr inh 22, HT1080 IDH1KD tx 0%, TDP1 cell CPT 1%, TDP1 cell noCPT 0% and HT1080NT lethal -9%.
Screening O=c1c2ccccc2c(C=NCCc2ccccc2)c(O)n1Cc1ccccc1 returned IL1B secr inh inconclusive, HT1080 IDH1KD tx -5%, TDP1 cell CPT inconclusive, TDP1 cell noCPT inconclusive and HT1080NT lethal 0%.
For CC(C)(C)C(=O)COC(=O)c1ccc(N)c([N+](=O)[O-])c1 the results were IL1B secr inh 17, HT1080 IDH1KD tx 15%, TDP1 cell CPT 18%, TDP1 cell noCPT 9% and HT1080NT lethal 9%.
Screening Nc1sc(Cc2ccccc2)cc1C(=O)NC1CCCCC1 returned IL1B secr inh -18, HT1080 IDH1KD tx -15%, TDP1 cell CPT inconclusive, TDP1 cell noCPT 15µM* and HT1080NT lethal -11%.
For O=C(Nc1cccc2c1[nH]c1ccccc12)C(F)(F)F the results were IL1B secr inh inconclusive, HT1080 IDH1KD tx -1%, TDP1 cell CPT -4%, TDP1 cell noCPT -28% and HT1080NT lethal -9%.
`O=C1NC[C@@H](c2ccccc2)OC(=O)[C@@H](Cc2ccc(F)cc2)C/C=C\C[C@@H]1CC(=O)N(CCO)Cc1ccccc1` gave IL1B secr inh -14, HT1080 IDH1KD tx -1%, TDP1 cell CPT inconclusive, TDP1 cell noCPT 16µM* and HT1080NT lethal 11%.
For CCC1=C(c2ccc(C)cc2)S(=O)(=O)N=C1N1CCC(C(=O)NCc2ccc(N(C)C)cc2)CC1 the results were TDP1 cell CPT 18µM* and TDP1 cell noCPT 23µM*.
For Cc1cccc(CNc2ncncc2-c2ccccc2C)c1 the results were TDP1 cell CPT -24% and TDP1 cell noCPT -25%.
Screening Cc1ccc(CNC(=O)COC(=O)c2ccc(Br)cc2)cc1 returned IL1B secr inh -14, HT1080 IDH1KD tx 8%, TDP1 cell CPT -4%, TDP1 cell noCPT -5% and HT1080NT lethal 15%.
Screening CCOc1ccc2nc(N3CCC(C(=O)Nc4ccccc4CC)CC3)sc2c1 returned TDP1 cell CPT inconclusive and TDP1 cell noCPT 23µM*.
`O=C(CSc1nc2cc(Cl)ccc2s1)Nc1cccc(S(=O)(=O)N2CCOCC2)c1` gave IL1B secr inh 28, HT1080 IDH1KD tx -13%, TDP1 cell CPT inconclusive, TDP1 cell noCPT 21µM* and HT1080NT lethal -6%.
For CS/C(N)=N/N=C/c1c(O)ccc2ccccc12 the results were IL1B secr inh 34, HT1080 IDH1KD tx inconclusive, TDP1 cell CPT inconclusive, TDP1 cell noCPT 3.7µM* and HT1080NT lethal -16%.
`Oc1c(C(c2ccco2)N2CCN(C(c3ccccc3)c3ccccc3)CC2)sc2ncnn12` (centres undefined) gave IL1B secr inh -64*, HT1080 IDH1KD tx -13%, TDP1 cell CPT inconclusive, TDP1 cell noCPT 21µM* and HT1080NT lethal -28%.
`COc1cccc(CN2CCC2(C)C(=O)Nc2cccc3cccnc23)c1F` (centres undefined) gave IL1B secr inh 21, HT1080 IDH1KD tx 13µM*, TDP1 cell CPT inconclusive, TDP1 cell noCPT 18µM* and HT1080NT lethal 23µM*.
Screening C#CC[N+]1(CC#Cc2ccc(C)cc2)CCCCC1 returned IL1B secr inh 15, HT1080 IDH1KD tx -19%, TDP1 cell CPT 2.3µM*, TDP1 cell noCPT 3.3µM* and HT1080NT lethal inconclusive.
